Results published in PubChem BioAssay (NCI).
This is part of a sample that, as a whole, favours compounds with a hit. Of some 83,000 tested, about 20% had one in any assay.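 96-well plates, one dose, 48 hours. Percent growth reported; active if below 10.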 Unmarked numbers belong to inactive results. Calls of active or inactive are those of the source.

Key:
Experiment in all cases: NCI-60 one-dose screen, 48 h (100 = growth as untreated, 0 = no growth, -100 = all killed)
Conditions in all cases: 10 µM
[1] = tested on: SR leukemia
[2] = tested on: RPMI-8226 leukemia
[3] = tested on: OVCAR-8 ovarian
[4] = tested on: OVCAR-5 ovarian
[5] = tested on: OVCAR-4 ovarian
[6] = tested on: SK-OV-3 ovarian
[7] = tested on: IGROV1 ovarian
[8] = tested on: OVCAR-3 ovarian
[9] = tested on: NCI/ADR-RES ovarian
[10] = tested on: T-47D breast
[11] = tested on: BT-549 breast
[12] = tested on: MDA-MB-435 melanoma
[13] = tested on: SW-620 colon
[14] = tested on: MCF7 breast
[15] = tested on: HCT-116 colon
[16] = tested on: HCC-2998 colon
[17] = tested on: KM12 colon
[18] = tested on: HS 578T breast

SMILES	growth [1]	growth [2]	growth [3]	growth [4]	growth [5]	growth [6]	growth [7]	growth [8]	growth [9]	growth [10]	growth [11]	growth [12]	growth [13]	growth [14]	growth [15]	growth [16]	growth [17]	growth [18]
O=C(O)c1ccc(CNc2ccc(C(=O)CCl)cc2)cc1	41.8%	85.7%	99.3%	96.8%	91%	100%	134%	90.5%	123%	58.1%	96.4%	87.7%	93.4%	32.4%	80.8%	127%	101%	
COc1ccc(-c2n/c(=C\c3c(O)[nH]c4ccccc34)cc3c2=Nc2ccccc2-3)cc1	6.48% (active)	24.7%	20.1%	89.1%	5.98% (active)	93.5%	85.6%		5.95% (active)	84.8%	78.4%	4.87% (active)	-6.59% (active)	-22% (active)		17.8%		80.7%
Cn1cnc([N+](=O)[O-])c1/C=C1\Oc2ccc(Cl)cc2C1=O	20.7%	70.7%	72.5%	108%	92.3%	96.2%	73.1%	86%	100%	85.1%	109%	86.2%	72%	40.2%		97.4%	82.9%	
COc1cccc(C(=O)NNc2nc(N3CCN(C4CCCCC4)CC3)nc(N3CCN(C(c4ccccc4)c4ccccc4)CC3)n2)c1	-16.1% (active)	-11.5% (active)	30.1%	94.3%	24.2%	52.2%	37.6%	32.2%	31.1%	29%	55.5%	35%	39%	11.2%	19%	42%	23.6%	
O=[N+]([O-])c1ccc(-c2nc(-c3ccccc3)c(-c3ccccc3)n2-c2ccccc2)cc1	4.19% (active)	-20.3% (active)	26.7%	91.5%	24.7%	55.5%	-29.1% (active)	40.2%	5.77% (active)	21.6%		36.5%	48.8%	19.6%	33.2%	-36.9% (active)	37%	
C[N+]1(CC2CO2)CCCCCC1 (centres undefined)	106%	103%	106%	95.9%	94.3%	113%	112%	104%	113%	116%	116%	102%	106%	107%	103%	112%	93.9%	
O=S(=O)(NC1c2ccccc2Oc2ccccc21)c1ccccc1	58.3%	94.1%	88.8%	101%	88.6%	99.6%	97.3%	97.6%	90.9%	82.3%	91.6%	107%	97%	91.5%	84.9%	103%	104%	
C=CCc1cc(Nc2c3ccc(Cl)cc3nc3ccc(OC)cc23)cc(CN(CC)CC)c1O	-20.4% (active)	-25.7% (active)	8.73% (active)	47.5%	9.26% (active)	1.21% (active)	25.5%	6.47% (active)	43.9%	0.233% (active)	10.9%	15.5%	15.9%	3.42% (active)	5.97% (active)	24.2%	11.7%	
COc1cc(-c2nc(-c3nnc(-c4cccnc4)o3)c3ccccn23)cc(OC)c1OC	104%	60.9%	73.8%	110%	123%	108%		129%	82.2%	100%	97.7%	99.2%	92.8%	107%	96.8%	99.9%	100%	103%
Cc1cn(C(=O)/C(Cl)=C(/Cl)C(=O)O)c2ccccc12	101%	82.4%	110%	103%	101%	95.8%		104%	104%	101%	111%	109%	104%	108%	105%	108%	108%	97.8%
c1ccc(CNc2nc(Nc3ccc(-c4nc5ccccc5[nH]4)cc3)c3cn[nH]c3n2)cc1	-13.8% (active)	2.15% (active)	-12.5% (active)	41.1%	25.7%	10.8%		-38.1% (active)	6.33% (active)	-30.6% (active)	-24.8% (active)	-6.74% (active)	7.33% (active)	1.71% (active)	-54.5% (active)	-5.53% (active)	9.4% (active)	-6.55% (active)
O=C(Nc1cccc(Cl)c1)Nc1cc2ncncc2cc1OCc1cccc(F)c1	-1.31% (active)	-0.539% (active)	3.52% (active)	29.6%	22.4%	28.1%		12.6%	13.6%	-5.19% (active)	44.8%	0.458% (active)	23.9%	6.04% (active)	8.63% (active)	35.7%	9.08% (active)	45.9%
S=c1c2ncccc2c(-c2ccccn2)nn1Cc1ccccn1	87.2%	97.9%	106%	111%	97.2%	93.5%		115%	103%	75.5%	79.7%	100%	109%	90.7%	62%	91.9%	103%	111%
Cc1nc2ccc(-n3c(-c4ccc(Cl)cc4)nc4ccccc4c3=O)cc2n1Cc1ccccc1	86.7%	64.6%	93.4%	118%	90.7%	87.3%		99.6%	94.9%	78.8%	83.3%	97.2%	93.7%	85%	93%	107%	97.8%	101%
O=C(NCCc1nccs1)c1cnc2c(S)cccc2c1	14.6%	26.2%	29.3%	75.2%	27.1%	20.1%		5.69% (active)	5.32% (active)	10.8%	48.1%	26.4%	4.05% (active)	-3.22% (active)	2.16% (active)	35.5%	19.6%	21.5%
O=C(O)CCCN1C(=O)NC2(C1=O)c1ccccc1-c1ccccc12	100%	99.9%	97.3%	101%	106%	103%		109%	96.8%	89.4%	96.7%	103%	104%	97.3%	95.6%	101%	102%	93.9%
Cc1cc(C)c2nc(C)c(C)[n+]([O-])c2c1	82.3%	90.7%	94%	99.6%	107%	85.4%		110%	104%	94.9%	106%	111%	114%	95.6%	97.3%	97.9%	106%	112%
N#CN1CC[C@H](C(=O)Nc2ncc(-c3ccncc3)s2)C1	1.53% (active)	7.02% (active)	2.72% (active)	5.32% (active)	3.57% (active)	2.96% (active)		-22.1% (active)	5.43% (active)	-23.4% (active)	-14.7% (active)	6.91% (active)	7.08% (active)	2.99% (active)	1.83% (active)	4.61% (active)	-1.2% (active)	2.54% (active)
CN(C)c1ccc2c(c1)OC(N)=C(C#N)C2c1ccc2c(c1)CCCN2C (centres undefined)	29.5%	34.5%	30.9%	78.2%	56.3%	24.4%		3.67% (active)	0.712% (active)	44.5%	49.4%	-5.69% (active)	35%	18.1%	7.88% (active)	26.7%	23.1%	20.1%
